The values that follow come from PubChem BioAssay (NCI).

“And” between values parts separate entries of the source, which are not always exact repeats. Identical values can stand only once. Compounds without any hit were thinned out: in the full panel of roughly 83,000, 20% have a hit.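 48-hour exposure, single concentration, 96-well plates; percent growth endpoint where 0 means no net growth. Active: below 10.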 The source made the active and inactive calls.

The assay deals with SK-OV-3 ovarian. Put plainly: NCI-60 one-dose screen, 48 h (100 = growth as untreated, 0 = no growth, -100 = all killed). The note with it: 10 µM. As for the experimental part:
Growth inhibition of the SK-OV-3 human tumor cell line is measured as a screen for anti-cancer activity. Cells are grown in 96 well plates and exposed to the test compound for 48 hours. Compounds are tested at a single concentration, which is 10^-5 M for most compounds. The reported endpoint is percent growth (GI% or GIPRCNT), where numbers from 0 - 100% represent growth inhibition, and numbers from -100% - 0 represent cell death. For example, a value of 40 represents 60% growth inhibition. A value of 0 means no net growth occurred over the course of the experiment. A value of -40 indicates 40% of cells at the beginning of the experiment died by the end of the experiment. A value of -100 means all cells are dead at the end of the experiment.
NCI-60 Human Tumor Cell Lines Screen was performed using the standard one-dose NCI protocol, which is described in more detail at https://dtp.cancer.gov/discovery_development/nci-60/default.htm.
Compounds with GIPRCNT values below 10 were considered active. Activity score was based on GIPRCNT using the following formula: […]
Score is 0 for GIPRCNT values of 100 or above, 50 for GIPRCNT values of 0, and 100 for GIPRCNT values of -100.
In the case of `CC(C)(O)/C=C/C(=O)[C@](C)(O)[C@H]1[C@H](O)C[C@@]2(C)[C@H]3CC=C4[C@@H](C[C@H](O)C(=O)C4(C)C)[C@]3(C)C(=O)C[C@]12C`, the growth was -8.31% (active). `CC1=C[C@H]2O[C@@H]3C[C@H]4OC(=O)/C=C\C=C\[C@H]([C@@H](C)O)OCC[C@@H](C)[C@H](O)C(=O)OC[C@@]2(CC1)[C@]4(C)[C@]31CO1`: the growth is -18.6% (active). Regarding `O=C(CCCc1ccc(N(CCCl)CCCl)cc1)OCc1ccccc1`, the growth was 108% (inactive).

Consider `CC1=C2C(=C[C@@](C)(COS(C)(=O)=O)[C@@H]2O)C(=O)[C@](C)(O)C12CC2`, for which the growth is -13.9% (active). Under `CC1=C2C(=C[C@@](C)(C=O)[C@@H]2O)C(=O)[C@](C)(O)C12CC2` stands 11.1% (inactive); under `CCCCCCCCCC(=O)N[C@@](C)(CC)C(=O)N1CCC[C@H]1C(=O)N[C@@H](CC(C)C)C(=O)N[C@@](C)(CC)C(=O)N[C@@H](CCC(N)=O)C(=O)N[C@H](CCC(N)=O)C(=O)NC(C)(C)C(=O)NC(C)(C)C(=O)N[C@@H](CCC(N)=O)C(=O)N[C@H](CC(C)C)C(=O)N[C@H](CO)CC(C)C`, -77.5% (active) and -56.9% (active); under `CC(=O)O[C@@H]1[C@@H]2O[C@H]2[C@@](C)(O)C(=O)[C@@H](C)C/C=C/[C@H]2[C@@H]3O[C@]3(C)[C@@H](C)C3[C@H](Cc4ccccc4)NC(=O)[C@@]312` (stereo not given in full), 22.9% (inactive). With `C/C=C/CC(C)C(O)[C@H](NC(=O)[C@@H]1CCCN1C(=O)C(C)(C)NC(=O)CCCCCCCCC)C(=O)N[C@@](C)(CC)C(=O)N[C@@H](CCC(N)=O)C(=O)N[C@H](CCC(N)=O)C(=O)NC(C)(C)C(=O)NC(C)(C)C(=O)N[C@@H](CCC(N)=O)C(=O)N[C@H](CC(C)C)C(=O)N[C@H](CO)CC(C)C` (stereo not given in full), the growth was 37.6% (inactive) and 80.8% (inactive). For `CN1C(=O)[C@]23SSC1(C)C(=O)N2[C@H]1Nc2ccccc2C1([C@@]12c4ccccc4N[C@@H]1N1C(=O)C4(C)SS[C@]1(C(=O)N4C)[C@H]2O)[C@@H]3O` (stereo not given in full), the growth is -98.8% (active).

Regarding `COc1cc(OC)c(S(=O)(=O)N(CCCl)CCCl)cc1C(=O)/C=C/c1ccc(Cl)cc1`, the growth is 79% (inactive). Under `C=C1[C@@H](C)C2[C@H](Cc3ccccc3)NC(=O)[C@]23[C@H](OC(C)=O)/C=C/[C@@](C)(O)C(=O)[C@@H](C)C/C=C/[C@H]3[C@@H]1O` (stereo not given in full) stands 15.1% (inactive). As for `COC1[C@@H]2C[C@H]3C(C)(C)O[C@@](C/C=C(/C)C(=O)O)(C2=O)[C@]32Oc3c(CC=C(C)C)c4c(c(O)c3C(=O)[C@H]12)C=CC(C)(C)O4` (stereo not given in full), the growth is 13.7% (inactive).

Turning to `CN(CCF)/N=N/c1nc[nH]c1C(N)=O`, the growth is -4.12% (active). With `C/C=C/CC(C)C(O)[C@H](NC(=O)[C@@H]1CCCN1C(=O)C(C)(C)NC(=O)CCCCCCCCC)C(=O)NC(C)(C)C(=O)N[C@@H](CCC(N)=O)C(=O)N[C@H](CCC(N)=O)C(=O)NC(C)(C)C(=O)NC(C)(C)C(=O)N[C@@H](CCC(N)=O)C(=O)N[C@H](CC(C)C)C(=O)N[C@H](CO)CC(C)C` (stereo not given in full), the growth is 61.8% (inactive) and 50.9% (inactive). As for `CC1=C2C(=C[C@@](C)(COC(=O)c3ccc(S(=O)(=O)F)cc3)[C@@H]2O)C(=O)[C@](C)(O)C12CC2`, the growth was -24.7% (active). `CC1=C(CN(O)C(N)=O)C2=C(C)C3(CC3)[C@@](C)(O)C(=O)C2=C1`: the growth is -16.3% (active). Regarding `COc1cc2c(O[C@@H]3OC[C@H](OC(C)=O)[C@H](OC(C)=O)[C@H]3O)c3c(c(-c4ccc5c(c4)OCO5)c2cc1OC)C(=O)OC3`, the growth is 23.8% (inactive). In the case of `C/C=C/CC(C)C(O)[C@H](NC(=O)[C@@H]1CCCN1C(=O)C(C)(C)NC(=O)CCCCCCC)C(=O)N[C@@](C)(CC)C(=O)N[C@@H](CCC(N)=O)C(=O)N[C@H](CCC(N)=O)C(=O)NC(C)(C)C(=O)NC(C)(C)C(=O)N[C@@H](CCC(N)=O)C(=O)N[C@H](CC(C)C)C(=O)N[C@H](CO)CC(C)C` (stereo not given in full) it was 101% (inactive) and 52.6% (inactive). In the case of `CCC(C)[C@H]1C(=O)O[C@H](C(C)C)C(=O)N(C)[C@@H](C(C)C)C(=O)O[C@H](C(C)C)C(=O)N(C)[C@@H](C(C)C)C(=O)O[C@H](C(C)C)C(=O)N1C` (stereo not given in full), the growth is -9.75% (active).

For `C[C@@H]1CCC/C=C/[C@H]2C[C@@H](O)C[C@@H]2[C@@H](O)/C=C/C(=O)O1`, the growth is 8.48% (active). For the compound `C/C=C\C(=O)O[C@@H]1CC2O[C@@H]3C=C(C)C(=O)C[C@]3(C)[C@]1(C)[C@]21CO1`, the growth was -15.1% (active). Under `CC1=C2C(=O)[C@](C)(CO)C=C2C(=O)[C@](C)(O)C12CC2` stands 24.2% (inactive); under `CC1=C(CN(O)C(N)=O)C2=C(C)C3(CC3)[C@](C)(O)C(=O)C2=C1`, 14.7% (inactive). On to `COc1cc2c(O[C@@H]3OC[C@H](O)[C@H](O)[C@H]3O)c3c(c(-c4ccc5c(c4)OCO5)c2cc1OC)C(=O)OC3`, for which the growth was 69.1% (inactive). Under `NC1CCc2cc(O)c(O)cc2C1` (stereo not given) stands 104% (inactive); under `COC(=O)[C@H]1[C@@H](O)[C@@]2(O)c3c(OC)cc(OC)cc3O[C@@]2(c2ccc(OC)cc2)[C@@H]1c1ccccc1`, -12.2% (active). For the compound `Cc1ccc(CNc2nc3ccc(OC/C(=C/F)CN)cc3o2)cn1`, the growth is 105% (inactive).

Consider `COc1cccc2c1cc([N+](=O)[O-])c1c(C(=O)O)cc3c(c12)OCO3`, for which the growth is 113% (inactive).

Consider `N#Cc1c(-n2c(Br)c(Br)c3cc(Br)ccc32)[nH]c2c(Br)cc(Br)cc12`, for which the growth was -44.3% (active).

Take `C[C@@H]1C[C@H]2C(=O)O[C@@H](C)C(NC(=O)[C@H](Cc3cc(F)cc(F)c3)NC(=O)Nc3ccc(OS(=O)(=O)F)cc3)C(=O)N3CCC[C@H]3C(=O)N3CCO[C@H](C)[C@H]3C(=O)N[C@@H](CO)C(=O)N2C1` (stereo not given in full): the growth was 18.7% (inactive). Regarding `C/C=C/CC(C)C(O)[C@H](NC(=O)[C@@H]1CCCN1C(=O)C(C)(C)NC(=O)CCCCCCCCC)C(=O)N[C@@](C)(CC)C(=O)N[C@@H](CCC(N)=O)C(=O)N[C@H](CCC(N)=O)C(=O)NC(C)(C)C(=O)N[C@@](C)(CC)C(=O)N[C@@H](CCC(N)=O)C(=O)N[C@H](CC(C)C)C(=O)N[C@H](CO)CC(C)C` (stereo not given in full), the growth was 111% (inactive) and -11.2% (active). In the case of `N#Cc1nc(-c2ccccc2)oc1N1CCC(S(=O)(=O)F)CC1` it was 107% (inactive). Take `COc1cc(C)c(-c2ccc(OC)c(=O)cc2C)c(OC)c1OC`: the growth was 32.4% (inactive) and 102% (inactive). As for `CC1=C[C@H]2O[C@@H]3C[C@H]4OC(=O)/C=C\C=C\[C@H]([C@@H](C)O)OCC/C(C)=C/C(=O)OC[C@@]2(CC1)[C@]4(C)[C@]31CO1`, the growth is -23.5% (active). Under `CC(=O)O[C@@H]1C[C@H]2O[C@@H]3C=C(C)CC[C@]3(C)[C@]1(C)[C@]21CO1` stands 18.1% (inactive).

With `CC1=C(CCC=NNC(N)=O)C2=C(C)C3(CC3)[C@@](C)(O)C(=O)C2=C1`, the growth was -52.1% (active).

For the compound `CC1=C2C(=C[C@@](C)(COC(=O)c3ccc(S(=O)(=O)F)cc3)[C@@H]2OC(=O)c2ccc(S(=O)(=O)F)cc2)C(=O)[C@](C)(O)C12CC2`, the growth is -9.96% (active). Under `COc1cc2c(cc1OC)[C@@H]1N(CC2)C(=O)c2ccccc2[C@@]1(C)C(=O)O` stands 113% (inactive). Under `CC(C)=CCc1c2c(c(O)c3c1O[C@]14C(=C[C@@H]5C[C@H]1C(C)(C)O[C@@]4(C/C=C(/C)C(=O)O)C5=O)C3=O)C=CC(C)(C)O2` stands -38.9% (active). In the case of `CC1=C[C@H]2O[C@@H]3C[C@@H](O)[C@](C)([C@@]2(C)CC1)[C@@]31CO1`, the growth is 22.9% (inactive).
